Measurements: PubChem BioAssay AID504911 (Southern Research Specialized Biocontainment Screening …, 2011)
Entries with a potency or affinity are not part of this list. The source made the active and inactive calls. No rule for the calls is given here.

Experiment: THP-1 cell cytotoxicity, cytotoxicity control, set 4 (AID 504911)

Question: For `NNC(=O)c1ccncc1`, which outcome is on record?
Answer: Its outcome is “inactive”.

Question: With `Nc1cc(=O)[nH]c(SCC(=O)NC2CCCCC2)n1` as the molecule, how does the outcome read?
Answer: Its outcome is “inactive”.

Question: Which outcome does the source give for `CCC(Sc1nc2ccccc2c(=O)[nH]1)C(=O)NC1CCCCC1` (configuration not stated) here?
Answer: Its outcome is “inactive”.

Question: For `NC(=O)CSc1nc2ccccc2c(=O)[nH]1`, which outcome is on record?
Answer: The outcome was “inactive”.

Question: With `Cn1c(SCC(=O)NC2CCCCC2)nc2ccccc2c1=O` as the molecule, how does the outcome read?
Answer: Its outcome is “inactive”.

Question: Which outcome does the source give for `CCOC1OC(=O)C(Cl)=C1Nc1ccccc1C` (configuration not stated) here?
Answer: Its outcome is “inactive”.

Question: For `Cc1ccc(NC(=O)CSc2nc3ccccc3c(=O)[nH]2)cc1Cl`, which outcome is on record?
Answer: The outcome was “inactive”.

Question: For `COc1ccc(NC(=O)CSc2nc3ccccc3c(=O)[nH]2)cc1`, which outcome is on record?
Answer: The outcome was “inactive”.

Question: For `Cc1cc(=O)[nH]c(SCC(=O)NC2CCCCC2)n1`, which outcome is on record?
Answer: Its outcome is “inactive”.

Question: Which outcome does the source give for `CCOC(=O)CSc1nc(C)c(C)c(=O)[nH]1` here?
Answer: Its outcome is “inactive”.

Question: Which outcome does the source give for `CN1CCC(NC(=O)CSc2nc3ccccc3c(=O)[nH]2)CC1` here?
Answer: The outcome was “inactive”.

Question: Which outcome does the source give for `CN[C@@H]1[C@H](O[C@H]2[C@H](O[C@H]3[C@H](O)[C@@H](O)[C@H](N=C(N)N)[C@@H](O)[C@@H]3N=C(N)N)O[C@@H](C)[C@]2(O)C=O)O[C@@H](CO)[C@H](O)[C@H]1O` here?
Answer: Its outcome is “inactive”.

Question: With `COc1c(N2CCNC(C)C2)c(F)cc2c(=O)c(C(=O)O)cn(C3CC3)c12` (configuration not stated) as the molecule, how does the outcome read?
Answer: Its outcome is “inactive”.

Question: For `CCC(Sc1nc2ccccc2c(=O)[nH]1)C(=O)Nc1cccc(OC)c1` (configuration not stated), which outcome is on record?
Answer: Its outcome is “inactive”.

Question: With `Cc1nc(SCC(N)=O)[nH]c(=O)c1C` as the molecule, how does the outcome read?
Answer: Its outcome is “inactive”.

Question: Which outcome does the source give for `Cc1nc(SCC(=O)NC2CCCCC2)[nH]c(=O)c1C` here?
Answer: The outcome was “inactive”.

Question: For `CC(C)CCNC(=O)CSc1nc2c(c(=O)[nH]1)CCC2`, which outcome is on record?
Answer: Its outcome is “inactive”.

Question: With `O=c1[nH]c(=S)[nH]c2ccccc12` as the molecule, how does the outcome read?
Answer: The outcome was “inactive”.

Question: With `Cc1ccc(NC(=O)COC(=O)CCc2c[nH]c3ccccc23)cc1[N+](=O)[O-]` as the molecule, how does the outcome read?
Answer: The outcome was “inactive”.

Question: Which outcome does the source give for `O=C(CSc1nc2ccccc2c(=O)[nH]1)NC1CCCCC1` here?
Answer: Its outcome is “inactive”.

Question: For `Cc1nc(SCC(=O)NC2CCCC2)[nH]c(=O)c1C`, which outcome is on record?
Answer: Its outcome is “inactive”.

Question: With `CC1CCN(C(=O)CSc2nc3ccccc3c(=O)[nH]2)CC1` as the molecule, how does the outcome read?
Answer: Its outcome is “inactive”.

Question: Which outcome does the source give for `Cc1c[nH]c(=S)[nH]c1=O` here?
Answer: The outcome was “inactive”.

Question: Which outcome does the source give for `COC(=O)c1ccc(CNc2c(N3CCCC3)c(=O)c2=O)cc1` here?
Answer: The outcome was “inactive”.

Question: For `Cc1cc(=O)[nH]c(=S)[nH]1`, which outcome is on record?
Answer: The outcome was “inactive”.

Question: With `CC[C@@H](CO)NCCN[C@@H](CC)CO` as the molecule, how does the outcome read?
Answer: The outcome was “inactive”.

Question: For `CN(C)C(=O)CSc1nc2ccccc2c(=O)[nH]1`, which outcome is on record?
Answer: Its outcome is “inactive”.

Question: With `Cc1nc(SCC(=O)NCCC(C)C)[nH]c(=O)c1C` as the molecule, how does the outcome read?
Answer: Its outcome is “inactive”.

Question: Which outcome does the source give for `CCC(Sc1nc2c(c(=O)[nH]1)CCC2)C(=O)Nc1cccc(OC)c1` (configuration not stated) here?
Answer: The outcome was “inactive”.

Question: Which outcome does the source give for `Cc1cnc(SCC(=O)NC2CCCCC2)[nH]c1=O` here?
Answer: The outcome was “inactive”.

Question: For `NC[C@H]1O[C@H](O[C@H]2[C@H](O)[C@@H](O[C@H]3O[C@H](CO)[C@@H](O)[C@H](N)[C@H]3O)[C@H](N)C[C@@H]2N)[C@H](O)[C@@H](O)[C@@H]1O`, which outcome is on record?
Answer: The outcome was “inactive”.

Question: For `Cc1[nH]c(=S)[nH]c(=O)c1C`, which outcome is on record?
Answer: The outcome was “inactive”.
